An excerpt weighted towards active compounds, which were near 19% of everything screened.
HT1080NT lethal – qHTS for induction of synthetic lethality in tumor cells producing 2HG: qHTS for the HT-1080-NT fibrosarcoma cell line | Potency, µM (series often up to 46.1 µM), inactives show top-dose activity, negative = less viability, actives largely listed as cytotoxic | hit rate 1.6% among 360,000 | AID 686970, 2013 | HT-1080-NT fibrosarcoma viability, CellTiter-Glo ATP luminescence, 48 h;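 further: NT is the 2HG producing partner of a matched IDH1 knockdown line; 0% = DMSO-treated cells and -100% = media-only wells without cells; nearly all actives have a fitted effect of over 55% in size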
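Fibrosarcoma NT cells, 750 per well in 5% FBS RPMI, were exposed to compound for 48 hours. Viability: CellTiter-Glo luminescence.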
TDP1 cell noCPT – qHTS for Inhibitors of human tyrosyl-DNA phosphodiesterase 1 (TDP1): qHTS in cells in absence of CPT; DT40 Tdp1-/- hTDP1 cells, no CPT, ATP luminescence, 48 h; Potency, µM (series often up to 46.2 µM), for the others: top-dose activity change, negative = growth inhibition, hits mostly inhibitors; hit rate 15% among 420,000; AID 686978, 2013; further: nearly all actives have a fitted effect of over 55% in size
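Seeded 400 DT40-hTDP1 cells/well (vehicle DMSO, no 20 nM CPT); pinned compounds; ≥48 hr at 37 °C; CellTiter-Glo luminescence as viability measure.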
KB-3-1 tox – qHTS assay for MDR1-selective chemotherapeutics: Primary screen using the parental adenocarcinoma cell KB-3-1 | KB-3-1 viability, CellTiter-Glo ATP luminescence, 72 h | Potency, µM (doses to about 46.1 µM), usual class: cytotoxic | hit rate 1.4% among 400,000 | AID 1347075, 2019; further: nearly all actives have a fitted effect of over 60% in size
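KB-3-1 cells, DMEM (no phenol red) + 10% FBS; compound by pin transfer, 72 h, 37 °C. Readout: CellTiter-Glo luminescence after 10 min. Data normalized, curve-fitted.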
TDP1 cell CPT – qHTS for Inhibitors of human tyrosyl-DNA phosphodiesterase 1 (TDP1): qHTS in cells in presence of CPT. chicken DT40 Tdp1-/-;hTDP1 cells + 20 nM CPT, ATP luminescence, 48 h. Potency, µM (top dose mostly 46.2 µM), inactives show at the top dose activity change, negative = growth inhibition, most hits filed as inhibitors. hit rate 12% among 420,000. AID 686979, 2013; further: nearly all actives have a fitted effect of over 55% in size
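Chicken DT40 Tdp1-/- cells complemented with human TDP1, 400 cells/well, exposed to compounds plus 20 nM camptothecin for at least 48 h at 37 C; viability read as ATP content by CellTiter-Glo luminescence.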
HT1080 IDH1KD tx – qHTS for induction of synthetic lethality in tumor cells producing 2HG: qHTS for the HT-1080-IDH1KD cell line; HT-1080 IDH1 knockdown viability, ATP luminescence, 48 h; Potency, µM (titrated, usually from 46.1 µM), for inactives: at the highest dose activity, negative = toxicity, most hits filed as cytotoxic; AID 686971, 2013; hit rate 2% among 360,000;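 further: 0% = DMSO wells and -100% = cell-free medium wells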
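Cytotoxicity counter-line: IDH1KD HT-1080, 48 h, CellTiter-Glo. Curves classed by r2, magnitude and activity.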
KB-V1 MDR tox – qHTS assay for MDR1-selective chemotherapeutics: Primary screen using the drug-selected MDR subline cells KB-V1 | KB-V1 MDR cells viability, CellTiter-Glo, 72 h | Potency, µM (series often up to 46.1 µM), most hits filed as cytotoxic | hit rate 3.4% among 400,000 | AID 1347076, 2019; further: nearly all actives have a fitted effect of over 60% in size
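Following 72 h at 37 degrees C with compound, KB-V1 cell viability was read by CellTiter-Glo luminescence, medium being phenol-red-free DMEM plus 10% FBS; concentration-response parameters came from normalized, curve-fitted qHTS data.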
* = called active by the depositor; i = inactive; ? = inconclusive; . = no result given; [ ] = remark or other dose. The call rests on the fitted dose curve; in most records, active means well fitted curve in the direction sought with a large enough effect; inconclusive means small, poorly fitted or top-dose-only effect, or another doubt; inactive means no such curve, though single readings can be large; an effect the other way counts as inactive or inconclusive. Unless noted, on the % scale 0 is the no-effect control and ±100 the full control effect; potency means the concentration at half of the fitted maximal effect.

SMILES	HT1080NT lethal	TDP1 cell noCPT	KB-3-1 tox	TDP1 cell CPT	HT1080 IDH1KD tx	KB-V1 MDR tox
CN(C)CCCN(C(=O)/C=C/c1cccs1)c1nc2ccc(F)cc2s1	9.2µM*	4.6µM*	21µM*	2.6µM*	?	18µM*
O=[N+]([O-])c1nn(-c2ccc3c(c2)OCCO3)n(O)c1=NC1CCN(Cc2ccccc2)CC1	-21%	?	i	10µM*	-16%	i
COc1ccc(CN2CCNC(=O)C2CC(=O)NC2Cc3ccccc3C2)c(OC)c1 (configuration not stated)	3%	-20%	i	-11%	4%	?
CCc1cccc(NC(=O)CCc2c(C)nc3c(c2C)c(=O)n(C)c(=O)n3C)c1	.	?	i	23µM*	.	i
COC(=O)c1ccc(/C=C/c2c(-c3ccc(OC)cc3)oc3ccccc23)cc1	1%	18µM*	i	18µM*	-1%	i
Cc1ccc(CN2CCN(/N=C/c3ccc(C(=O)O)cc3)CC2)c(C)c1	-6%	-16%	i	-18%	-21%	i
Cc1ccc(C(=O)c2cn(Cc3ccccc3)c3ccccc3c2=O)cc1	.	21µM*	i	23µM*	.	i
Nc1cc([N+](=O)[O-])ccc1Nc1ccccc1	1%	6.5µM*	i	15µM*	-16%	i
C[C@@]12CCC=C[C@H]1[C@H](c1ccoc1)N(Cc1ccccc1)C2=O	-6%	-5%	i	-8%	-5%	i
O=C(COc1ccccc1)Nc1nc(-c2ccc(S(=O)(=O)N3CCOCC3)cc2)cs1	-10%	?	i	?	-20%	i
CCc1nc2ccc(C(=O)NCCCn3ccnc3)cn2c1N(C)C(=O)C1CCCCC1	22%	-10%	i	-7%	9%	i
Cc1cc(C)c(O)c(-c2cc(C(=O)NCCc3ccc(S(N)(=O)=O)cc3)[nH]n2)c1	-19%	9.2µM*	i	-22%	-24%	i
O=S(=O)(c1cc(C(F)(F)F)ccc1Cl)N1CCCCCC1	6%	-17%	i	-9%	6%[9.24 µM]	i
COC(=O)c1nnn(-c2nonc2N)c1COc1ccc(C=O)cc1OC	-27%	9.2µM*	i	15µM*	?	i
CCN1C(=O)C(Cc2nc3ccccc3c(=O)n2-c2ccccc2)c2ccccc21 (configuration not stated)	-11%	-27%	i	-21%	-12%	4.1µM*
Cc1ccc(NC(=O)c2nc(S(C)(=O)=O)ncc2N(Cc2ccco2)Cc2cccs2)cc1C	.	?	i	?	.	i
Cc1ccc(-n2nc3ccc(NC(=O)c4cc5ccccc5o4)cc3n2)cc1	.	?	i	-23%	.	i
COc1ccccc1N1CCN(C(=O)c2cc(-c3cccs3)on2)CC1	-3%	?	i	?	-5%	18µM*
COc1ccc(NC(=O)c2cc(-c3cc(Cl)ccc3O)n[nH]2)c(OC)c1	-22%	-37%	i	-7%	?	i
COc1ccc2c(c1)N(S(=O)(=O)c1ccccc1)CCC2=O	9%	?	i	-19%	4%	i
O=c1c2ccc([N+](=O)[O-])cc2ncn1CCOc1cccc(Br)c1	-20%	10µM*	i	?	-5%	?
COc1ccc(-c2noc(CCC(=O)NCc3ccco3)n2)cc1	11%	-27%	i	-17%	1%	i
Cn1c(=O)c2cc(NC(=O)Cc3cccc4ccccc34)ccc2n1-c1ccccc1	?	21µM*	?	16µM*	?	?
COc1ccc(CCNC(=O)c2cccc([N+](=O)[O-])c2)cc1OC	?	?	i	?	?	i
C/C(=N/Nc1nc(-c2ccccc2)cc(-c2ccc(F)cc2)n1)c1cccc(N)c1	?	?	?	?	?	5.2µM*
SMILES	HT1080NT lethal	TDP1 cell noCPT	KB-3-1 tox	TDP1 cell CPT	HT1080 IDH1KD tx	KB-V1 MDR tox
C=CCc1cccc(/C=N/NC(=O)C(=O)Nc2ccc(C)cc2)c1O	-10%	5.2µM*	i	3.7µM*	-17%	i
COc1ccc(OC)c2sc(N(CCCN(C)C)C(=O)c3ccco3)nc12	.	?	i	?	.	i
CC1CC(C)CN(C(=O)Cn2c(SCC(=O)N3CCc4ccccc4C3)nc3ccccc32)C1 (configuration not stated)	-23%	21µM*	i	?	-8%	i
COc1ccc2nc(NC(=O)C3CCN(C(=O)c4ccco4)CC3)sc2c1	2%	?	i	0%	-1%	i
Cc1c(C(=O)NCCc2ccc(Cl)cc2)cccc1-n1cnc2cccnc21	.	13µM*	i	15µM*	.	i
Cc1ccc(-n2c3nc(=O)[nH]c(=O)c-3cc3cc([N+](=O)[O-])ccc32)cc1	?	5.2µM*	?	5.8µM*	?	?
CCCOCCc1nnc(N)s1	10%	9%	i	9%	5%	i
Cc1ccc2[nH]c3c(=O)n(CC(=O)N4CCN(c5ccccc5F)CC4)ncc3c2c1	.	9%	i	-2%	.	i
CCCCCCCCN1C(=O)[C@H](CC(=O)NCc2ccc(OC)c(OC)c2)C[C@@]2(C(=O)OCC)CCC=C12	?	21µM*	i	?	?	?
CCOC(=O)c1c(NC(=O)Cn2nc([N+](=O)[O-])c(Br)c2C)sc2c1CCC(C)C2 (configuration not stated)	-6%	?	?	-22%	3%	?
COc1ccc(NC(=O)Cn2c(=O)n(-c3cc(C)cc(C)c3)c(=O)c3oc4ccccc4c32)cc1OC	.	8.2µM*	.	8.2µM*	.	.

Bioassay records deposited in PubChem BioAssay by National Center for Advancing Translational Sciences (NCATS).
